# From PubChem
# PAFAH2 FP inh = PAFAH2 (human) inhibition | Q99487 | recombinant PAFAH2, FP-rhodamine activity probe, fluorescence polarization | inhibition, % at 3.39 µM | 0.99% of 340,000 active;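 active = inhibition above the mean over all tested compounds plus 3 SD, cut at about 30% in these data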;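 also: inhibitors block probe labeling of enzyme so polarization drops; 0% = enzyme with DMSO and 100% = wells lacking PAFAH2 protein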
# PAFAH1B2 FP inh = inhibitors of human PAFAH1B2; P68402; recombinant PAFAH1B2, FP-rhodamine activity probe, fluorescence polarization; inhibition, % at 3.39 µM; 1.2% of 340,000 active; AID 492953;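 active = inhibition above the mean of all tested compounds plus 3 SD, cut at about 24% in these data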;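 also: 0% = enzyme with DMSO and 100% = wells lacking PAFAH1B2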
# Target sequence (P68402 whole entry, looked up): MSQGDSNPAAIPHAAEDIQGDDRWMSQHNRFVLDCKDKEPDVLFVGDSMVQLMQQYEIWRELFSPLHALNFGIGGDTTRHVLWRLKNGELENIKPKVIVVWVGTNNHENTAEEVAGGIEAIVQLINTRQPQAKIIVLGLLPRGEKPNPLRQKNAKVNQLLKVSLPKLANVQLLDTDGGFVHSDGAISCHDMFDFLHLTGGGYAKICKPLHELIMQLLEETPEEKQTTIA
# Fam108B inh = Fam108B inhibition, counter-screen for RBBP9 inhibitors | 0.33% of 300,000 active | inhibition, % at 9.51 µM | recombinant Fam108B, FP-Rh probe fluorescence polarization | AID 1947;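 active = inhibition above the screen mean inhibition plus 3 SD, computed separately per campaign, cut at about 18% in these data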;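 also: inhibitors lower polarization as less probe binds the enzyme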
# PAFAH1B3 inh = inhibitors of human PAFAH1B3; inhibition, % at 3.39 µM; recombinant PAFAH1B3, FP-rhodamine probe, fluorescence polarization; Q15102; 0.28% of 340,000 active;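 active = inhibition above the screen-wide average of all tested compounds plus 3 SD, cut at about 25% in these data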;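 also: 0% = enzyme with DMSO only and 100% = wells lacking PAFAH1B3 protein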
# Target sequence (Q15102 whole entry, looked up): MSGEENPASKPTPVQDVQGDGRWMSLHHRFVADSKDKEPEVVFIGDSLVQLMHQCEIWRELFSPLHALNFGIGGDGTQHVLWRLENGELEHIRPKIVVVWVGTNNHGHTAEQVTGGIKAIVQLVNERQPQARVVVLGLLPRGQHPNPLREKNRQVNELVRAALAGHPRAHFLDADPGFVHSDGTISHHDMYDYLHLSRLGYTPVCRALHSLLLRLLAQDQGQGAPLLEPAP
# PME-1 inh = PME-1 (human) inhibition; Q9Y570; recombinant PME-1, FP-Rh probe fluorescence polarization; inhibition, % at 5.9 µM; 0.53% of 320,000 active; AID 2130;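 active = inhibition above the campaign mean of all compounds plus 3 SD, cut at about 26% in these data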;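 also: competitive labeling of PME-1 active site by serine hydrolase directed probe; 0% = PME-1 with DMSO and 100% = wells lacking PME-1 enzyme; inhibitors block probe labeling so polarization falls and inhibition rises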
# pPAFAH FP inh = inhibitors of human plasma PAF acetylhydrolase (pPAFAH); recombinant pPAFAH, FP-rhodamine probe fluorescence polarization; inhibition, % at 3.39 µM; 1.5% of 330,000 active; AID 463082;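 active = inhibition above the mean inhibition across the screen plus 3 SD, cut at about 25% in these data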;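 also: inhibitors block binding of the rhodamine activity-based probe so polarization drops; 0% = enzyme with DMSO and 100% = wells lacking pPAFAH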
# Numbers without * were called inactive; . = no result shown. In the library only some 2.8% were active in any assay of this set; here they are far more common.
SMILES,PAFAH2 FP inh,PAFAH1B2 FP inh,Fam108B inh,PAFAH1B3 inh,PME-1 inh,pPAFAH FP inh
O=C(CSc1n[nH]c(=O)[nH]c1=O)c1ccc(Cl)cc1Cl,2,30*,-2,7,6,0
O=c1[nH]nc(Cc2ncc(C(F)(F)F)cc2Cl)c2ccccc12,-5,1,5,6,6,4
O=C(Nc1ccccc1Oc1ccccc1)c1ccccc1F,2,0,-5,3,-2,28*
Cc1ccc(-n2c(C)cc(=O)cc2C)c(C)c1,4,2,-3,0,1,5
COC(=O)c1ccc(CNC(=O)COC(=O)CCC2CCCC2)cc1,-1,1,2,-5,0,25*
COc1cc(/C=N/NC(=O)c2sc(N)c(C#N)c2C)cc(Br)c1O,15,-1,8,13,31*,17
Cc1ccccc1OCCn1c(S(=O)(=O)O)nc2c(N)ncnc21,46*,28*,4,45*,7,4
CC(Sc1n[nH]c(N)n1)C(=O)C12CC3CC(CC(C3)C1)C2 (stereo not drawn),8,27*,0,3,-5,-4
O=C(O)CC1NC(=O)N(C2CCCCC2)C1=O (stereo not drawn),-1,7,4,2,-1,0
CCCCCC#CCC#CCC#CCC#CCCCC(=O)O,.,.,11,.,-8,61*
CC(=O)c1cccc(S(=O)(=O)N2CCC(C(=O)N(C)Cc3ccc(Cl)s3)CC2)c1,6,3,.,-1,7,2
CC(C)(C)NC(=O)NC(=O)COC(=O)CCC1CCCC1,16,6,-1,-1,2,31*
Oc1ccc(-c2cnc(-c3ccc(O)cc3)nc2)cc1,-2,6,-7,0,36*,4
NC(N)=N/N=C/c1cc([N+](=O)[O-])ccc1O,-5,2,-2,9,0,1
Cc1ccc(S(=O)(=O)N2[C@@H](c3ccc(Br)cc3)C(C(=O)O)=CC[C@H]2c2ccc(C(C)C)cc2)cc1,15,89*,.,-2,.,16
COc1ccc(NC(=O)Nc2cc(C)ccc2OC)cc1,7,4,1,5,5,6
c1ccc2c(c1)OCCc1c-2[nH]c2ccccc12,-1,0,2,7,33*,10
CN1CCN(c2nc3c(c(=O)n(C)c(=O)n3C)n2CC(=O)C23CC4CC(CC(C4)C2)C3)CC1,3,-2,0,6,-2,1
O=C(COC(=O)c1ccc[nH]c1=O)NCCc1ccc(Cl)cc1Cl,2,12,1,10,2,4
CCCCn1c(=O)c(CCC(=O)OCC(=O)NC(=O)NCCC(C)C)nc2ccccc21,3,-3,-2,-6,-7,6
COc1ccc(N2CCN(C(=O)COC(=O)CCOc3ccccc3C)CC2)cc1,6,3,-2,3,4,3
CCOc1ccc(NC(=O)c2cc3n(n2)C(C(F)(F)F)CC(c2ccco2)N3)cc1 (stereo not drawn),4,-2,7,1,-4,33*
O=C(Cn1cnc2ccccc21)N/N=C/c1cccc([N+](=O)[O-])c1,-1,1,2,8,-3,1
Cc1ccc(S(=O)(=O)N(CC(=O)NC2CC2)c2ccc(C)c(Cl)c2)cc1,7,4,4,10,17,2
O=C(O)c1[nH]c2ccccc2c1C(c1cc(Cl)cc([N+](=O)[O-])c1O)c1c(C(=O)O)[nH]c2ccccc12,12,62*,13,8,0,13
SMILES,PAFAH2 FP inh,PAFAH1B2 FP inh,Fam108B inh,PAFAH1B3 inh,PME-1 inh,pPAFAH FP inh
COc1ccc(N(C(=O)CNC(=O)c2ccco2)C(C(=O)NC2CCCCC2)c2ccco2)cc1 (stereo not drawn),9,26*,-1,11,8,8
COCCOc1ccc(C(F)(F)F)cc1NC(=O)CN1C(=O)NC(C)(c2ccc3c(c2)OCO3)C1=O (stereo not drawn),11,2,0,4,-2,-3
CC1CCCN(CCCNC(=O)c2cn(C)c3ccc(S(=O)(=O)N(C)C4CCCCC4)cc3c2=O)C1 (stereo not drawn),-1,-4,1,1,11,4
Cc1cc(C)c([N+](=O)[O-])cc1-c1ccc(/C=N/c2c(-c3ccco3)nc3ccccn23)o1,17,5,5,8,7,32*
Cc1cc(/C=N/n2cnnc2)c(C)n1-c1ccc(OCc2ccccc2F)cc1,1,0,-2,9,0,27*
CCOc1ccc(-n2ccc(=O)c(C(=O)Nc3ccc(S(=O)(=O)Nc4nccs4)cc3)n2)cc1,12,5,3,5,11,17
CC(C)(C)[C@@H]1COC(=O)[C@H](Cc2ccc(F)cc2)CC/C=C\C[C@@H](CC(=O)NCCO)C(=O)N1,4,5,.,-3,.,4
O=C(CNC(=O)c1ccccc1F)N/N=C/c1cccnc1,3,4,3,3,-1,1
Cc1ccc(SC/C(O)=C(\C#N)c2nc3ccccc3s2)cc1,24,29*,10,5,6,24
CCCc1cc(=O)oc2cc(C)c(CN3CCCC3)c(O)c12,23,2,6,8,-1,25*
CC(OC(=O)CCC(=O)c1ccc(F)cc1)C(=O)NC1CCCCC1C (stereo not drawn),10,0,1,-5,-4,1
CC1CCN(S(=O)(=O)c2cccc(C(=O)NCc3ccco3)c2)CC1,6,25*,-2,3,4,3
Cc1[nH]c2ccccc2c1/C=N/NC(=O)c1cc(-c2ccncc2)nc2ccccc12,-6,8,16,11,26*,16
COc1cccc(OCc2nn3c(=O)c(-c4ccccc4)nnc3s2)c1,-1,1,.,6,.,.
N#CCCN(C(=O)COC(=O)c1cc2ccccc2oc1=O)c1ccccc1,-6,-3,.,7,4,-4
N#Cc1c(SC(C(=O)O)c2ccccc2)nc2c(c1-c1cccs1)CCCC2 (stereo not drawn),-2,27*,-4,11,6,20
O=C(/C=C/c1ccc(Cl)cc1)N1CCN(c2ccccn2)CC1,11,4,2,5,6,3
N#C/C(=C\c1ccc(O)c(O)c1)C(=O)NCCCc1ccccc1,25,38*,7,22,8,27*
COc1nc(N)nc(N)c1NS(=O)(=O)c1ccc(C)cc1,2,-5,1,-4,-8,3
O=C(C[C@H]1C/C=C\CC[C@H](Cc2ccc(F)cc2)C(=O)O[C@@H](c2ccccc2)CNC1=O)N[C@H](CO)Cc1ccccc1,7,13,.,2,.,2
CN(C)S(=O)(=O)c1cc(NC(=O)COC(=O)c2nc(Cl)ccc2Cl)ccc1Cl,16,3,.,9,.,3
O=S(=O)(NC(CO)Cc1ccccc1)c1cc(Cl)ccc1F (stereo not drawn),-3,15,.,3,.,.
Cc1ccc(F)cc1NC(=O)CSCc1nc2sc(C)c(C)c2c(=O)[nH]1,1,1,-3,-5,1,-4
CN1CCN(CC(=O)Nc2sc3c(c2C(=O)Nc2ccccc2)CCCC3)CC1,-4,1,-1,-2,3,6
COc1ccc(C(=O)NCCSc2ccc(C)cc2)cc1,0,15,-3,5,4,-4
